# Measured values from PubChem BioAssay (NCATS).
# Values joined by “and” are separate entries in the source; they are usually repeats but may differ in a detail not shown here. Equal values may be shown once. Results filed as inconclusive are left out. Entries that show only a call come without a potency. Values without a mark were called inactive. Active and inactive are the calls of the source. The call rests on the fitted dose curve; in most records, active means well fitted curve in the direction sought with a large enough effect; inconclusive means small, poorly fitted or top-dose-only effect, or another doubt; inactive means no such curve, though single readings can be large; an effect the other way counts as inactive or inconclusive.
# Tests used:
# [1] = system: Zika virus NS2B-NS3 protease (unlinked complex); assay: Primary screen GU Rhodamine qHTS for Zika virus inhibitors: Unlinked NS2B-NS3 protease assay (AID 1347159); conditions: Recombinant ZIKV NS2B-NS3 protease, Rhodamine110 substrate fluorescence; series mostly up to 107 µM; further: nearly all actives have a fitted effect of over 60% in size; further: potency means the concentration at half of the fitted maximal effect
# Outline: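 In dose–response format, inhibition of unlinked protease (25 nM) was measured with 1.5 microM bis-peptide Rhodamine110 substrate. Aprotinin served as the intraplate control.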
# [2] = ZIKV-mCherry secondary qHTS for Zika virus inhibitors (AID 1347158); conditions: Vero cells, ZIKV-mCherry infection imaging, 48-72 h; series mostly up to 49.2 µM; further: top concentration of the series differs between compounds
# Outline: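 Compounds were tested in Vero monkey kidney cells infected with recombinant mCherry-expressing Zika virus at MOI 1 for 48-72 h at 37 °C. Fixed cells were nuclear-stained and imaged, and infection rate was taken as the fraction of mCherry-positive cells.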
# [3] = Confirmatory screen NINDS Rhodamine qHTS for Zika virus inhibitors (AID 1347161); conditions: purified enzyme assay, Rhodamine110 substrate fluorescence, 15 min; further: potency means the concentration at half of the fitted maximal effect; nearly all actives have a fitted effect of over 60% in size
# Outline: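 Single-chain NS2B-NS3 protease, 25 nM, pH 8.0; compounds preincubated 15 min. Activity: Rhodamine110 release from 1.5 microM substrate over 15 min, room temperature, data fitted to 4-parameter Hill.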
# [4] = system: Zika virus NS2B-NS3 protease (linked); assay: 384 well plate NINDS AMC confirmatory qHTS for Zika virus inhibitors (AID 1347163); conditions: Recombinant NS2B-NS3 protease, Ac-VKTGKR-AMC fluorescence; series mostly up to 100 µM; further: nearly all actives have a fitted effect of over 50% in size; further: potency means the concentration at half of the fitted maximal effect;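 on activity change, negative = inhibition: linked protease at 5 30 or 60 nM final depending on run; fluorescence of AMC released from Ac-VKTGKR-AMC peptide cleaved by the protease; top concentration of the series differs between compounds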
# Outline: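 Fluorescence at 355/460 nm was read after 25 minutes of cleavage of 30 microM Ac-VKTGKR-AMC at room temperature, in the dark. Before substrate addition, compounds (up to 1 mM final) sat ~15 minutes with 5, 30 or 60 nM linked protease. Signals were normalized to no-enzyme and no-inhibitor wells.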
# [5] = system: Zika virus NS2B-NS3 protease (linked construct); assay: 384 well plate NINDS Rhodamine confirmatory qHTS for Zika virus inhibitors (AID 1347164); conditions: rhodamine-110 peptide substrate fluorescence; series mostly up to 100 µM; further: nearly all actives have a fitted effect of over 65% in size; further: potency means the concentration at half of the fitted maximal effect; on activity change, negative = inhibition: top concentration of the series differs between compounds
# Outline: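 Compounds are incubated about 15 minutes with linked protease (5, 30 or 60 nM final). Rhodamine 110-tagged Ac-LKRR substrate (10 microM final) is added and fluorescence measured after 25 minutes.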
# [6] = Tertiary RLuc qRT-PCR qHTS assay for Zika virus inhibitors (AID 1347169); conditions: infected Vero cells, reporter luminescence, 48-72 h; series mostly up to 45.9 µM; further: nearly all actives have a fitted effect of over 55% in size; further: potency means the concentration at half of the fitted maximal effect; on activity change, negative = inhibition: top concentration of the series differs between compounds
# Outline: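 Orthogonal cell-based infection assay using recombinant ZIKV-RLuc (Cambodian) in Vero cells; compound added prior to virus at MOI 1-2. Incubation lasts 48-72 hrs at 37 degrees C before live-cell Renilla substrate is added and luminescence measured.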
# [7] = system: Zika virus NS2B-NS3 protease (linked construct); assay: Primary screen NINDS Rhodamine qHTS for Zika virus inhibitors (AID 1347160); conditions: purified NS2B-NS3 protease, Rhodamine110 substrate fluorescence; series mostly up to 57.1 µM; further: potency means the concentration at half of the fitted maximal effect; nearly all actives have a fitted effect of over 55% in size
# Outline: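 Each compound, titrated, sat 15 min with 25 nM linked protease before 1.5 microM Rhodamine110 substrate went in. Fluorescence gain over the next 15 min, in pH 8.0 Tris with Tween 20, gave Hill-fitted curves.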
# [8] = Vero cells viability qHTS for Zika virus inhibitors (AID 1347167); conditions: cytotoxicity counter-screen (Zika); series mostly up to 45.9 µM
# Outline: (§1)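 To flag cytotoxic protease inhibitors, viability is measured by ATP-dependent luminescence (CellTiter Glo) after cells attached overnight receive compound for 24 to 48 hours in DMEM with 4% FBS.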
# [9] = HepG2 cells viability qHTS for Zika virus inhibitors (AID 1347168); conditions: Zika counter-screen; series mostly up to 45.9 µM
# Outline: as §1
structure (smiles),measurement,setting,value
OC[C@H]1O[C@@H](OCCc2ccc(O)cc2)[C@H](O)[C@@H](O)[C@@H]1O,Potency,[1],inactive
O=S(=O)(O)c1ccc2c(N=Nc3ccc(S(=O)(=O)O)c4ccccc34)c(O)c(S(=O)(=O)O)cc2c1,outcome,[2],inactive
same,Potency,[3],3.16 µM (active)
same,Potency,[4],63.1 µM (active) and 79.4 µM (active)
same,Potency,[5],15.8 µM (active) and 12.6 µM (active)
same,Potency,[6],inactive
CC(C)C(=O)c1cn(CC(=O)COc2ccc(Oc3ccccc3)cc2)c2ccc(C(=O)O)cc12,outcome,[2],inactive
same,Potency,[1],8.91 µM (active)
same,Potency,[7],8.91 µM (active)
same,Potency,[3],5.55 µM (active)
same,Potency,[4],44.7 µM (active)
same,Potency,[5],inactive
same,outcome,[8],inactive
same,outcome,[9],inactive
same,Potency,[6],18.6 µM (active)
C[C@@H]1O[C@@H](OC[C@H]2O[C@@H](OCC3CCC4CC3C4(C)C)[C@H](O)[C@@H](O)[C@@H]2O)[C@H](O)[C@H](O)[C@H]1O (some centres not stated),Potency,[1],inactive
CC(=O)NC(C(=O)OC1CCC(C)(C)C2CC=C3C(=O)OCC3(O)C12C)C(C)C (configuration not stated),Potency,[1],inactive
C=CC1(C)CC(O)C2(CCC3C(C)(C(=O)O)CCCC3(C)C2=O)C1 (configuration not stated),Potency,[1],inactive
OC[C@H]1O[C@@H](Oc2cc(O)cc(-c3cc4ccc(O)cc4o3)c2)[C@H](O)[C@@H](O)[C@@H]1O,Potency,[1],inactive
COc1cc(C[C@H]2COC(=O)[C@@H]2Cc2ccc(O)c(OC)c2)ccc1O,Potency,[1],35.5 µM (active)
C=CCc1ccc(O[C@@H]2O[C@H](CO[C@@H]3O[C@@H](C)[C@H](O)[C@@H](O)[C@H]3O)[C@@H](O)[C@H](O)[C@H]2O)cc1,Potency,[1],inactive
COC(=O)CC1(O)C(=O)Nc2ccccc21 (configuration not stated),Potency,[1],inactive
CC1=C2[C@@H]([C@H](C)CC[C@H]2/C=C(\C)C(=O)O)[C@H](O)C1,Potency,[1],inactive
Nc1c(N=Nc2ccc(-c3ccc(N=Nc4cc(S(=O)(=O)O)c5ccccc5c4N)cc3)cc2)cc(S(=O)(=O)O)c2ccccc12,outcome,[2],inactive
same,Potency,[3],2.24 µM (active)
same,Potency,[5],7.08 µM (active)
CC1(C)C(=O)N2c3ccccc3[C@]3(CC(n4cnc5ccccc5c4=O)C(=O)O3)[C@H]2N1O (some centres not stated),Potency,[1],inactive
C/C=C/C=C/C=C/C(=O)O[C@@H]1[C@@H](OC)C2=C(C(=O)N(C(C)C(=O)O)C2)[C@@]2(C)CCCC(C)(C)[C@H]12 (some centres not stated),Potency,[1],7.94 µM (active)
C=Cc1cc(O)cc2nc(-c3ccc(O)c(F)c3)oc12,Potency,[1],35.5 µM (active)
C[C@]12CCC[C@](C)(C(=O)O)C1CCC13C=C(CO)C(CCC12)C3 (some centres not stated),Potency,[1],inactive
COC(=O)[C@H](OC(C)=O)[C@H]1C(C)(C)C(=O)[C@H]2CC3=C4CC(=O)O[C@@H](c5ccoc5)[C@]4(C)CCC3[C@@]1(C)C2=O (some centres not stated),Potency,[1],inactive
CCNC(=O)[C@H]1O[C@H](n2cnc3c(NCC(c4ccccc4)c4ccccc4)nc(C(=O)NCCNC(=O)NC4CCN(c5ccccn5)CC4)nc32)[C@H](O)[C@@H]1O,Potency,[1],inactive
O=C(O)c1cnn(-c2nc3cc(OC(F)(F)F)c(Cl)cc3[nH]2)c1,outcome,[2],inactive
same,Potency,[1],5.01 µM (active)
same,Potency,[7],2 µM (active)
same,Potency,[3],5.69 µM (active)
same,Potency,[5],0.794 µM (active)
same,outcome,[8],inactive
same,outcome,[9],inactive
CC(C)N=c1cc2n(-c3ccc(Cl)cc3)c3ccccc3nc-2cc1Nc1ccc(Cl)cc1,outcome,[2],inactive
same,Potency,[5],inactive
same,outcome,[8],inactive
CCCC(N[C@@H](C)C(=O)N1[C@H](C(=O)O)C[C@@H]2CCCC[C@@H]21)C(=O)OCC (some centres not stated),Potency,[1],inactive
O=C(O[C@@H]1O[C@H](CO)[C@@H](O)[C@H](O)[C@H]1O)c1c(O)cc(O)cc1/C=C/c1ccccc1,Potency,[1],inactive
O=C(O)c1cc(O)c2cccc(O)c2c1O[C@@H]1O[C@H](CO)[C@@H](O)[C@H](O)[C@H]1O,outcome,[2],inactive
same,Potency,[1],10 µM (active)
same,Potency,[3],2.73 µM (active)
same,Potency,[4],inactive
same,Potency,[5],2.82 µM (active)
same,outcome,[8],inactive
same,outcome,[9],inactive
same,Potency,[6],inactive
CC(C)C1=CCC(C)(O)C(OC2OC(CO)C(O)C(O)C2O)C1 (configuration not stated),outcome,[2],inactive
same,Potency,[1],22.4 µM (active)
same,Potency,[7],10 µM (active)
same,Potency,[3],7.68 µM (active)
same,Potency,[5],5.62 µM (active)
same,outcome,[8],inactive
same,outcome,[9],inactive
same,Potency,[6],inactive
CCC(NC(=O)CC(NC(=O)C(CO)NC(=O)C(CC)NC(=O)c1ccc[nH]1)c1ccccc1)C(=O)O (configuration not stated),Potency,[1],inactive
C=CC(C)(O)CC/C=C(\C)C(=O)OCC1OC(OC2CCC3(C)C(CCC4(C)C3CC=C3C5CC(C)(C)C(O)CC5(C(=O)O)CCC34C)C2(C)C)C(O)C(OC2OC(CO)C(O)C(OC3OC(CO)C(O)C(OC4OC(COC5OC(CO)C(O)C(O)C5O)C(O)C(O)C4O)C3O)C2O)C1O (configuration not stated),"activity change, negative = inhibition",[1],5.91% [at 19.1 µM]
